Reference: PubChem BioAssay AID1159580 (chemical genetic matrix, 2015)
Hit rate of the full screen: of about 5,500 compounds, about 2,000 (36%) were called active. About 18% were inconclusive and are not listed. No stated cut-off is given here; in the data, active means normalized growth mostly below about 0.91 (no sharp cut-off); inconclusive means no clear call, values can overlap the other calls; inactive means mostly above about 0.92. This is one part of the list.

Assay: chemical genetic growth profiling, strain panel (AID 1159580);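 further: tested at 20 µM; growth read once vehicle control cultures reached saturation at 30 °C; 1 = growth at the plate median or of vehicle wells; lower values mean less growth of the strain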
Conditions: growth OD

Measured: normalized growth

CCn1cc(C(=O)O)c(=O)c2cc(F)c(N3CCNCC3)cc21
inactive: S. cerevisiae deletion strains, locus YJR043C, strain POL32, hits give low values 0.99 | S. cerevisiae deletion strains, locus YJR066W, strain TOR1, hits give low values 0.954 | S. cerevisiae deletion strains, locus YKL009W, strain mrt4, hits give low values 0.994 | S. cerevisiae deletion strains, locus YKL068W, hits give low values 1.01 | S. cerevisiae deletion strains, locus YKL085W, strain MDH1 (second series), hits give low values 1 | S. cerevisiae deletion strains, locus YKL085W, strain MDH1, hits give low values 1 | S. cerevisiae deletion strains, locus YKL160W, strain elf1, hits give low values 1.02 | S. cerevisiae deletion strains, locus YKL190W, strain CNB1, hits give low values 1.01 | S. cerevisiae deletion strains, locus YKR001C, strain vps1, hits give low values 0.985 | S. cerevisiae deletion strains, locus YKR026C, strain gcn3, hits give low values 0.978 | S. cerevisiae deletion strains, locus YKR091W, strain srl3, hits give low values 0.992 | S. cerevisiae deletion strains, locus YLL001W, strain dnm1, hits give low values 0.998 | S. cerevisiae deletion strains, locus YLL026W, hits give low values 0.992 | S. cerevisiae deletion strains, locus YLL041C, strain sdh2, hits give low values 0.981 | S. cerevisiae deletion strains, locus YLR027C, strain aat2, hits give low values 0.988 | S. cerevisiae deletion strains, locus YLR039C, strain RIC1, hits give low values 0.92 | S. cerevisiae deletion strains, locus YLR058C, strain SHM2, hits give low values 1.01 | S. cerevisiae deletion strains, locus YLR102C, strain apc9, hits give low values 1 | S. cerevisiae deletion strains, locus YLR113W, strain HOG1, hits give low values 1.02 | S. cerevisiae deletion strains, locus YLR221C, strain rsa3, hits give low values 1.01 | S. cerevisiae deletion strains, locus YLR258W, strain gsy2, hits give low values 0.988 | S. cerevisiae deletion strains, locus YLR262C, strain YPT6 (second series), hits give low values 0.97 | S. cerevisiae deletion strains, locus YLR262C, strain YPT6, hits give low values 0.92 | S. cerevisiae deletion strains, locus YLR268W, strain sec22, hits give low values 0.96 | S. cerevisiae deletion strains, locus YLR320W, strain mms22, hits give low values 0.998 | S. cerevisiae deletion strains, locus YLR330W, strain CHS5, hits give low values 1 | S. cerevisiae deletion strains, locus YLR342W, strain FKS1 (second series), hits give low values 0.927 | S. cerevisiae deletion strains, locus YLR342W, strain FKS1, hits give low values 0.991 | S. cerevisiae deletion strains, locus YLR357W, strain rsc2, hits give low values 0.95 | S. cerevisiae deletion strains, locus YLR370C, strain arc18, hits give low values 0.982 | S. cerevisiae deletion strains, locus YLR371W, strain rom2, hits give low values 1.01 | S. cerevisiae deletion strains, locus YLR384C, strain iki3, hits give low values 0.983 | S. cerevisiae deletion strains, locus YLR418C, strain cdc73, hits give low values 0.924 | S. cerevisiae deletion strains, locus YML016C, strain PPZ1, hits give low values 1 | S. cerevisiae deletion strains, locus YML032C, strain rad52, hits give low values 0.987 | S. cerevisiae deletion strains, locus YML120C, strain ndi1, hits give low values 0.976 | S. cerevisiae deletion strains, locus YML124C, strain tub3, hits give low values 1 | S. cerevisiae deletion strains, locus YMR058W, strain fet3, hits give low values 0.986 | S. cerevisiae deletion strains, locus YMR078C, strain ctf18, hits give low values 1.01 | S. cerevisiae deletion strains, locus YMR125W, strain sto1, hits give low values 0.965 | S. cerevisiae deletion strains, locus YMR129W, hits give low values 0.969 | S. cerevisiae deletion strains, locus YMR205C, strain PFK2, hits give low values 1.01 | S. cerevisiae deletion strains, locus YMR223W, strain ubp8, hits give low values 0.989 | S. cerevisiae deletion strains, locus YMR231W, strain pep5, hits give low values 0.987 | S. cerevisiae deletion strains, locus YMR263W, strain SAP30, hits give low values 0.998 | S. cerevisiae deletion strains, locus YMR307W, strain GAS1, hits give low values 0.899 | S. cerevisiae deletion strains, locus YNL067W, strain RPL9B, hits give low values 1.01 | S. cerevisiae deletion strains, locus YNL071W, strain lat1, hits give low values 0.962 | S. cerevisiae deletion strains, locus YNL128W, strain TEP1, hits give low values 1.03 | S. cerevisiae deletion strains, locus YNL183C, strain NPR1, hits give low values 0.962 | S. cerevisiae deletion strains, locus YNL209W, strain ssb2, hits give low values 0.986 | S. cerevisiae deletion strains, locus YNL233W, strain BNI4, hits give low values 0.998 | S. cerevisiae deletion strains, locus YNL248C, strain rpa49, hits give low values 0.992 | S. cerevisiae deletion strains, locus YNL250W, strain rad50, hits give low values 0.985 | S. cerevisiae deletion strains, locus YNL271C, strain bni1, hits give low values 0.986 | S. cerevisiae deletion strains, locus YNL298W, strain CLA4, hits give low values 0.99 | S. cerevisiae deletion strains, locus YNL307C, strain MCK1, hits give low values 0.997 | S. cerevisiae deletion strains, locus YNL322C, strain KRE1 (second series), hits give low values 0.981 | S. cerevisiae deletion strains, locus YNR049C, strain mso1, hits give low values 0.985 | S. cerevisiae deletion strains, locus YNR052C, strain pop2, hits give low values 0.998 | S. cerevisiae deletion strains, locus YOL006C, strain TOP1, hits give low values 0.965 | S. cerevisiae deletion strains, locus YOL012C, strain htz1 0.792 | S. cerevisiae deletion strains, locus YOL147C, strain pex11, hits give low values 0.999 | S. cerevisiae deletion strains, locus YOR001W, strain rrp6, hits give low values 0.94 | S. cerevisiae deletion strains, locus YOR061W, strain CKA2, hits give low values 1 | S. cerevisiae deletion strains, locus YOR069W, strain VPS5, hits give low values 1.01 | S. cerevisiae deletion strains, locus YOR070C, strain gyp1, hits give low values 0.979 | S. cerevisiae deletion strains, locus YOR080W, strain dia2, hits give low values 0.974 | S. cerevisiae deletion strains, locus YOR083W, strain WHI5, hits give low values 1.04 | S. cerevisiae deletion strains, locus YOR106W, strain vam3, hits give low values 1 | S. cerevisiae deletion strains, locus YOR136W, strain idh2, hits give low values 1.01 | S. cerevisiae deletion strains, locus YOR144C, strain elg1, hits give low values 0.998 | S. cerevisiae deletion strains, locus YOR184W, strain ser1, hits give low values 1.01 | S. cerevisiae deletion strains, locus YOR231W, strain MKK1, hits give low values 0.988 | S. cerevisiae deletion strains, locus YOR265W, strain rbl2, hits give low values 0.983 | S. cerevisiae deletion strains, locus YOR270C, strain vph1, hits give low values 0.956 | S. cerevisiae deletion strains, locus YOR290C, strain snf2, hits give low values 0.974 | S. cerevisiae deletion strains, locus YOR316C, strain cot1, hits give low values 1.01 | S. cerevisiae deletion strains, locus YPL051W, strain arl3, hits give low values 0.994 | S. cerevisiae deletion strains, locus YPL055C, strain LGE1, hits give low values 0.991 | S. cerevisiae deletion strains, locus YPL078C, strain atp4, hits give low values 0.979 | S. cerevisiae deletion strains, locus YPL106C, strain sse1, hits give low values 0.972 | S. cerevisiae deletion strains, locus YPL240C, strain hsp82, hits give low values 0.983 | S. cerevisiae deletion strains, locus YPL256C, strain CLN2, hits give low values 0.944 | S. cerevisiae deletion strains, locus YPR119W, strain clb2, hits give low values 1 | S. cerevisiae deletion strains, locus YPR141C, strain kar3, hits give low values 1 | S. cerevisiae deletion strains, locus YPR163C, strain tif3, hits give low values 1 | S. cerevisiae deletion strains, locus YPR167C, strain met16, hits give low values 1.01 | S. cerevisiae deletion strains, strain wtn01, hits give low values 0.998 | S. cerevisiae strains, strain wild type, hits give low values 1.01
